Inconclusive results are not listed. Active and inactive are the calls of the source. The calls were made as follows: active = hit-call score of the fitted dose curve at least 0.9, where 1 is the maximum; inconclusive = response in the unintended direction; inactive = score below 0.9.
Test: ATG_M_06_TRANS: Attagene TRANS-FACTORIAL HepG2 Assay for M06 Transcription Factor (Internal Marker) (AID 2282983)
Details: HepG2 Attagene TRANS M06 internal marker reporter
Protocol: ATG_TRANS is a cell-based, multiplexed-readout assay that uses HepG2, a human liver cell line, with measurements taken at 24 hours after chemical dosing in a 24-well plate.ATG_M_06_TRANS is one of 30 assay component(s) measured or calculated from the ATG_TRANS assay. It is designed to make measurements of mRNA induction, a form of inducible reporter, as detected with fluorescence intensity signals by Reverse transcription polymerase chain reaction (RT-PCR) and Capillary electrophoresis technology.Data from the assay component ATG_M_06_TRANS was analyzed into 1 assay endpoint. This assay endpoint, ATG_M_06_TRANS, was analyzed in the positive analysis fitting direction relative to DMSO as the negative control and baseline of activity. Using a type of inducible reporter, measures of mRNA for gain-of-signal activity can be used to understand the background control at the transcription factor-level as they relate to the gene . Furthermore, this assay endpoint can be referred to as a secondary readout, because this assay has produced multiple assay endpoints where this one serves a background control function. To generalize the intended target to other relatable targets, this assay endpoint is annotated to the background measurement intended target family, where the subfamily is internal marker.
Human liver HepG2 cells are transiently transfected with multiple reporter transcription units (MRTUs) in 6-well plates using FuGene 6 reagent (Roche; 3 ml FuGene/1 mg DNA). The MRTU constructs are regulated by a cis-regulating element (promoter). […] A major difference between the CIS and TRANS system is that in CIS activities of endogenous TFs are measured, whereas the TRANS assay evaluates changes in activities of exogenous, chimeric NR-Gal4 proteins. […] At the end of 24 hour incubation, total RNA was isolated using TriZol reagent (Invitrogen). The isolated RNA is then reverse-transcribed using oligo(dT) primer and Mo-MLV reverse transcriptase (Invitrogen) with DNAse I (Ambion) treatment for 30 min. The one-tenth of the produced cDNA was amplified by PCR using Taq DNA polymerase (Invitrogen) and two reporter sequence-specific primers. The PCR products were fluorescently labeled by primer extension with 6-arboxyfluorescein (6-FAM) 5'-labeled reporter sequence-specific primer (2 min at 95 C, 20 s at 68 C and 10 min at 72 C) and these products were digested with 5U of HpaI (New England Biolabs) for 2h at 37 C. The fragments were purified using Qiaquick PCR columns (Qiagen), analyzed on an ABI 3130xL genetic analyzer (Applied Biosystems) with peak positions identified by using a set of X-rhodamine (ROX)-labeled MapMarker1000 molecular weight standards (BioVentures). The raw capillary electrophoresis data was processed using Attagraph software (Attagene).

Structure (SMILES) | outcome
ClCC(Cl)Cl | inactive
Cc1cc(C)c(C2=C(OC(=O)CC(C)(C)C)C3(CCCC3)OC2=O)c(C)c1 | inactive
[N-]=[N+]=CC(=O)OC[C@H](N)C(=O)O | inactive
O=[N+]([O-])O | inactive
C=COCCCl | inactive
NNc1ccccc1 | inactive
Nc1ccc(Cl)c(Cl)c1 | inactive
O=C1Nc2ccc(Cl)cc2C(c2ccccc2)=NC1O (stereo not given) | inactive
Cc1ccccc1CCl | inactive
CCC1CCC(=O)O1 (stereo not given) | inactive
C[N+](C)(C)CC(=O)[O-] | inactive
c1ccc(Nc2ccc3ccccc3c2)cc1 | inactive
Oc1cc(Cl)ccc1Cl | inactive
CN(C)CCC#N | inactive
CC(C)c1ccc(O)cc1 | inactive
O=[N+]([O-])c1cc([N+](=O)[O-])c2ccccc2c1 | inactive
CCCCOP(=O)(O)OCCCC | inactive
CC(C)COP(=O)(OCC(C)C)OCC(C)C | inactive
N#CCNCC#N | inactive
ClCCCCCCCl | inactive

Structure (SMILES) | outcome
CC(C)(O)C#N | inactive
O=C(O)c1cc[c]([Hg][Cl])cc1 | inactive
CC(=O)c1cc2c(cc1C)C(C)(C)C(C)CC2(C)C (stereo not given) | inactive
C=C(Cl)Cl | inactive
[Cl][Sb]([Cl])[Cl] | inactive
C=CC(=O)OCCCCOC(=O)C=C | inactive
CCC(C)c1cc([N+](=O)[O-])cc([N+](=O)[O-])c1OC(=O)C=C(C)C (stereo not given) | inactive
N#CCCCCC#N | inactive
C#CC1(O)CCCCC1 | inactive
S=c1[nH]c2ccccc2[nH]1 | inactive
CC(C)CCCCCCCOP(=O)(Oc1ccccc1)Oc1ccccc1 | inactive
CCOC(=O)COc1ccc(Cl)cc1Cl | inactive
c1cc(OCC2CO2)ccc1Cc1ccc(OCC2CO2)cc1 (stereo not given) | inactive
CC(=O)/C=C/c1ccccc1 | inactive
C=C(Cl)CCl | inactive
Nc1ccccc1C(=O)Oc1ccc2ccccc2c1 | inactive
C[N+](=O)[O-] | inactive
CCC[N+](=O)[O-] | inactive
O=[N+]([O-])C=Cc1ccccc1 | inactive
[CH3][Sn]([Cl])([Cl])[Cl] | inactive

Source: PubChem BioAssay (EPA / NIEHS)
